The AC50 is the concentration giving half of the maximal activity seen.

Records with an inconclusive call do not appear. Active and inactive are the calls of the source. Rule for the calls: active = hit-call score of the fitted dose curve at least 0.9, where 1 is the maximum; inconclusive = response in the unintended direction; inactive = score below 0.9.

The text below walks through data of PubChem BioAssay (EPA / NIEHS).

human Norepinephrine Transporter (NET), SLC6A2 (gene 6530), sequence (P23975 whole entry, looked up): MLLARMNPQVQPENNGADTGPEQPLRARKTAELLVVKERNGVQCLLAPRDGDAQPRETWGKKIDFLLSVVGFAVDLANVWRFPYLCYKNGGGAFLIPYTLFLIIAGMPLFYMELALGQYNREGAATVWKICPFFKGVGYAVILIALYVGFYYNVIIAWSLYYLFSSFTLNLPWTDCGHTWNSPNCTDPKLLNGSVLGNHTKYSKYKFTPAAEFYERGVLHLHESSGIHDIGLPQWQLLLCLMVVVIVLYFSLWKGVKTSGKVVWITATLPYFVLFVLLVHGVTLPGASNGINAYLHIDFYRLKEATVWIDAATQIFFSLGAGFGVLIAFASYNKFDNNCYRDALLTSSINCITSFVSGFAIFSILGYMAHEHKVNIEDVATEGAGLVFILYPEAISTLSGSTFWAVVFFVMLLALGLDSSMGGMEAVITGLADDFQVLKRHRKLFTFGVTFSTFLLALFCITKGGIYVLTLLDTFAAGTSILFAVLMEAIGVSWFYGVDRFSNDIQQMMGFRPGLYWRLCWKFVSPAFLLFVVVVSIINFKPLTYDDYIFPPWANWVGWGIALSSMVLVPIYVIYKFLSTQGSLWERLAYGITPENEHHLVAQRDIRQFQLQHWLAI

This test addresses human Norepinephrine Transporter (NET), SLC6A2 (gene 6530) (UniProt P23975). Description: NVS_TR_hNET: NovaScreen (NVS) Transporter Assay for human Norepinephrine Transporter (NET) (AID 2283377).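 Note: cell-free membrane protein extracted from CHO cells expressing human NET.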 As to the method:
NVS_TR_hNET is a biochemical, single-readout assay that uses extracted gene-proteins from CHO in a cell-free assay. Measurements were taken 1 hour after chemical dosing in a 96-well plate.NVS_TR_hNET is one of one assay component(s) measured or calculated from the NVS_TR_hNET assay. It is designed to make measurements of radioligand binding, a form of binding reporter, as detected with scintillation counting signals by Filter-based radiodetection technology.Data from the assay component NVS_TR_hNET was analyzed into 1 assay endpoint. This assay endpoint, NVS_TR_hNET, was analyzed in the positive analysis fitting direction relative to DMSO as the negative control and baseline of activity. Using a type of binding reporter, loss-of-signal activity can be used to understand changes in the binding as they relate to the gene SLC6A2. Furthermore, this assay endpoint can be referred to as a primary readout, because the performed assay has only produced 1 assay endpoint. To generalize the intended target to other relatable targets, this assay endpoint is annotated to the transporter intended target family, where the subfamily is neurotransmitter transporter.
Binding assays used specific radioligands (tritiated, iodinated) with non-radioactive competitive displacement ligands in agonist or antagonist protocols (as indicated) and various reference compounds and inhibitors to titrate specific binding to receptors and transporters. Most enzyme assays (CYPs, kinases, phosphatases, proteases, HDACs) used recombinant protein and specific substrates (fluorescence mostly, some colorimetric and radioactive) and inhibitors, followed by a biochemical separation of substrate and product. All assays for the biochemical HTS were initially run in duplicate at a single concentration (10 uM for CYP450 assays and 25 uM for all others). […] Each assay was run with positive and negative controls, and concurrent controls on every plate. The follow-up (secondary) screen tested active chemical-pairs in concentration series, as well as a few additional assays not tested in the primary screen, some selected negative inactives, and several cases re-run in the concentration series for confirmatory purposes.
In the case of `COCCOc1cc2cc(C(=O)NC3CCN(C(C)C)CC3)n(CC(=O)Nc3ccc(Cl)cn3)c2cn1`, the AC50 is 5.89 µM (active). As to `O=C1CCC(N2C(=O)c3ccccc3C2=O)C(=O)N1` (stereo unspecified), the compound was called inactive. With `CNS(=O)(=O)c1cc(C(=O)N2CCC(CCN3C4CCC3CC(n3c(C)nc5ccccc53)C4)(c3cccc(F)c3)CC2)c(Cl)cc1F` (stereo unspecified), the AC50 is 2.25 µM (active). Consider `O=c1[nH]c2ccc(S(=O)CCN3CCC(Cc4ccc(F)cc4)CC3)cc2o1` (stereo unspecified), for which the AC50 is 2.28 µM (active). In the case of `CCOC(=O)c1ccc(C2CCC(NC[C@H](O)COc3ccc(O)c(NS(C)(=O)=O)c3)CC2)cc1` (stereo partly specified), the AC50 was 1.01 µM (active). On to `CCCCCCc1ccc(O)cc1O`, for which the AC50 was 12.8 µM (active). For `O=C(O)c1cccc(Oc2ccccc2)c1`, the compound was classed as inactive. Regarding `Oc1ccc2c(c1)-c1ccccc1C2`, the AC50 is 9.7 µM (active). Consider `CC(=O)OCCC(C)C`, for which the compound was called inactive. In the case of `Cn1c(=O)cc(Oc2ccc(F)cc2F)c2cnc(NCC(C)(C)O)nc21`, the AC50 was 4.35 µM (active).

With `CCc1cc(SCc2sc(-c3ccc(C(F)(F)F)cc3)nc2CN2CCN(c3ccc(OC)cc3)CC2)ccc1OCC(=O)O`, the AC50 was 4.89 µM (active). In the case of `CCC(C)(C)C(=O)O[C@H]1C[C@@H](C)C=C2C=C[C@H](C)[C@H](CC[C@@H]3C[C@@H](O)CC(=O)O3)[C@H]21`, the call was inactive.

In the case of `Nc1ccc(Nc2ccccc2)cc1`, the AC50 was 6.87 µM (active).

Take `Cc1[nH]cnc1C[C@H]1CCc2c(C)c3ccccc3n2C1=O`: the AC50 was 7.21 µM (active). Take `COc1cccc(-c2ccc(/C=C\CN3CCCCCC3)cc2Cl)c1`: the AC50 is 2.67 µM (active).

As to `CCn1nc(Cc2ccccc2)cc1C1CCN(C[C@H]2C[C@H](N(C)[C@@H](C(=O)O)C(C)C)C[C@@H]2c2cccc(F)c2)CC1`, the AC50 is 11 µM (active). For `CC[C@H]1CC[C@H](NCc2cc3c(cc2OC)[C@H]2C[C@H]2C(=O)N3C)[C@H](c2ccccc2)N1`, the AC50 is 11.3 µM (active). On the same count and under the same terms, with `CCOC(=O)COc1ccc2c(c1)CC(NCC(O)c1cccc(Cl)c1)CC2` (stereo unspecified) the figure was 0.312 µM (active).

In the case of `CC(C)CCCCCCCOC(=O)CCCCC(=O)OCCCCCCCC(C)C`, the result was inactive. Same read-out and setting: as for `COc1ccc2sc(C(=O)Nc3nnn[nH]3)c(OC(C)C)c2c1`, the entry is “inactive”. As for `CCOc1cccc(-n2cc(C(=O)N3CCN(c4cc(C(=O)O)c5ccccc5c4)CC3)nc2-c2ccc(C)cc2)c1`, the AC50 was 13.7 µM (active).
